# Data: PubChem BioAssay AID624206 (National Center for Advancing Translational Sciences (NCATS), 2012)
# The source made the active and inactive calls. Calls come from the whole dose curve; as a rule, active = well fitted curve in the direction sought with a large enough effect; inconclusive = small, poorly fitted or top-dose-only effect, or another doubt; inactive = no such curve, though single readings can be large or run the other way.
# Test: Quantitative high throughput screen to test cell viability of anti-malarial compounds targeting the delayed death phenotype.
# Settings: HepG2 viability, CellTiter-Glo luminescence, 48 h
# Excerpt: NIH Molecular Libraries Probe Production Network [MLPCN] NIH Chemical Genomics Center [NCGC] MLPCN Grant: R21 NS059500 Assay Provider: David Fidock and Eric Ekland, Columbia University The goal of this screen is to measuer the cytoxoxicity (against HepG2 cell line) of a set of anti-malarial compounds that target the delayed death pheonotype, by inhibiting the development of the apicoplast in the malarial parasite Plasmodium falciparum (described below) The biochemical processes that make this organelle essential for erythrocytic stage parasites are not well understood. However, antibiotics, such as azithromycin and tetracycline, which target the apicoplast translational machinery, have a potent antimalarial effect. […] We have developed a cell-based assay that measures parasite growth based on the expression of an integrated copy of a firefly luciferase reporter. To detect small molecules that cause this 'delayed death' phenotype, erythrocytes infected with the luciferase-expressing parasites were incubated with compounds for either one or two generations, corresponding to 48 and 96 hours, respectively. Compounds that inhibit parasite growth in the second generation, but not the first, should be enriched in antimalarials that target the apicoplast. Growth inhibition is detected by a decrease in luciferase activity
# Cells were plated at a density of 2000 cells/well/5uL in 1536 well white tissue culture plate with culture medium. Triplicate plates were prepared. Plates were incubated at 37C, 5% CO2 for 5 hours and then 23nL of compounds and positive control were transferred to the assay plates. Tetraoctylammonium bromide was added as a positive control. Plates were then incubated at 37C, 5% CO2 for 48 hours. 5 uL of CellTitler-Glo buffer was added to each well and then incubated for 30 min at room temperature. Luminescence was measured using ViewLux (1 second, slow, 2X).
row,Compound,max response
1,Clc1ccc(-c2c[n+](Cc3ccc(Cl)cc3Cl)c3n2CCCCC3)cc1,-16.1% (inactive)
2,O=C(NCc1cccnc1)c1ccc(NS(=O)(=O)c2ccccc2)cc1,-0.715% (inactive)
3,COCCNC(=O)c1cccc(OC2CCN(Cc3cccc(SC)c3)CC2)c1,-0.53% (inactive)
